Measurements reported in PubChem BioAssay (EPA / NIEHS).
Results filed as inconclusive are left out. More than one record can exist for a structure, and the calls need not agree. The source made the active and inactive calls. Rule for the calls, unless noted: active = hit-call score of the fitted dose curve at least 0.9, where 1 is the maximum; inactive = score below 0.9.

Columns and labels:
[1] = target: Bile acid receptor (Homo sapiens) (UniProt Q96RI1); assay: OT_FXR_FXRSRC1_1440: Odyssey Thera (OT) 24-hour HEK293T Protein-Complementation Assay for Farnesoid X receptor/SRC-1 Co-activator (AID 2283384; active = hit-call score of the fitted dose curve at least 0.9, where 1 is the maximum)
Chain of Bile acid receptor (Homo sapiens) (Q96RI1 whole entry, looked up, the tested form may be a part): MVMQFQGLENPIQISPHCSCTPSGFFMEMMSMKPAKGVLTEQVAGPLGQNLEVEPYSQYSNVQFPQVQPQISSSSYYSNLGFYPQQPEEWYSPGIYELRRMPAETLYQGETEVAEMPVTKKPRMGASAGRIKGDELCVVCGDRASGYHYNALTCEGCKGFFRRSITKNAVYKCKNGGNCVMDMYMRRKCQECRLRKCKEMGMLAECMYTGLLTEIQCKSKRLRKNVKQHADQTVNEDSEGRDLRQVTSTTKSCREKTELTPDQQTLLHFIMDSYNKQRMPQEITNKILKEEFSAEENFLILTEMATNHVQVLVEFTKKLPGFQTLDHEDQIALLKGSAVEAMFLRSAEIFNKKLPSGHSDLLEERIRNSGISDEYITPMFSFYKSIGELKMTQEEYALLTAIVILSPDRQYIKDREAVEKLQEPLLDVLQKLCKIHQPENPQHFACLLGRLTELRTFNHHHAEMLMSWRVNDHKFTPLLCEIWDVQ
How it was run: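 Cell-based binding reporter: interaction of FXR with SRC-1 brings reporter fragments together, giving a fluorescence signal read 24 h after dosing of HEK293T cells.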

[2] = target: Retinoic acid receptor RXR-alpha (Homo sapiens) (UniProt P19793); assay: OT_NURR1_NURR1RXRa_1440: Odyssey Thera (OT) 24-hour HEK293T Protein Complementation Assay for Nurr1/retinoid X receptor (RXR) (AID 2283386; active = hit-call score of the fitted dose curve at least 0.9, where 1 is the maximum)
Chain of Retinoic acid receptor RXR-alpha (Homo sapiens) (P19793 whole entry, looked up, the tested form may be a part): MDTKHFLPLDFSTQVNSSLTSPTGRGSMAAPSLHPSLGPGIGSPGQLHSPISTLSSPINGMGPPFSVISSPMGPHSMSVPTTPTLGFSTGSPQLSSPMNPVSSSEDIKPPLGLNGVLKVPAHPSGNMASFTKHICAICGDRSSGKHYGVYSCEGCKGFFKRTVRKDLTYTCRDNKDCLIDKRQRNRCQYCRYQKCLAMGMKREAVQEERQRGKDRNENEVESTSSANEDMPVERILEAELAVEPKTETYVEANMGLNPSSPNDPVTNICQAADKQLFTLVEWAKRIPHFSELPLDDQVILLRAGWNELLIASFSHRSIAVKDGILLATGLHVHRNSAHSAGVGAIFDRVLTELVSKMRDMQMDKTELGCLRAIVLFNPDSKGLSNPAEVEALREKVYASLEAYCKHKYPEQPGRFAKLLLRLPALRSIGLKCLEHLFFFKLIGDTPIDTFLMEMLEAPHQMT
How it was run: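 Measured as fluorescence from a reconstituted split reporter, this 24 h HEK293T complementation assay scores compound-induced gain of Nurr1/RXRα association relative to DMSO.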

[3] = target: Peroxisome proliferator-activated receptor gamma (Homo sapiens) (UniProt P37231); assay: OT_PPARg_PPARgSRC1_0480: Odyssey Thera (OT) 8-hour Protein-Complementation Assay for Peroxisome Proliferator-activated Receptor Gamma / SRC-1 Co-activator (AID 2283387; active = hit-call score of the fitted dose curve at least 0.9, where 1 is the maximum;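 note: nuclear to cytoplasmic split Venus YFP fluorescence ratio reporting PPARg SRC-1 interaction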)
Chain of Peroxisome proliferator-activated receptor gamma (Homo sapiens) (P37231 whole entry, looked up, the tested form may be a part): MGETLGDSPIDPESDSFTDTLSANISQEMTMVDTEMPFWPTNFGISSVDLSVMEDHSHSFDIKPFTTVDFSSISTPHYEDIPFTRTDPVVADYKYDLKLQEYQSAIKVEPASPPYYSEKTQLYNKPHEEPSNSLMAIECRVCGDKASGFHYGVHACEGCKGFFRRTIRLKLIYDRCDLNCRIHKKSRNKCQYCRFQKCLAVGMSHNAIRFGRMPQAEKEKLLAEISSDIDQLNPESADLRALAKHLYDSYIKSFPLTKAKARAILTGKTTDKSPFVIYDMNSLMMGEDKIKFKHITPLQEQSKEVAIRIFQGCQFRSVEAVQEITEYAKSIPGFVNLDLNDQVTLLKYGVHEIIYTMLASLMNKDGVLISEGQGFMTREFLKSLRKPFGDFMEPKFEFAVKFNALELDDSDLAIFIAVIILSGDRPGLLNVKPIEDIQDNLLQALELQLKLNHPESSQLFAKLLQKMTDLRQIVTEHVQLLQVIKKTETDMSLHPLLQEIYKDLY
How it was run: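 Split-YFP (IFP1/IFP2) PPARg/SRC-1 reporter, HEK293T, 37 °C, 5% CO2; 8 h compound; formaldehyde fix + Draq5; high-content imaging, N/C ratio, ≥350 cells/image, positive direction vs DMSO.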

[4] = read-out: Tumor necrosis factor receptor superfamily member 6 (Homo sapiens) (UniProt P25445); assay: LTEA_HepaRG_FAS: Life Technologies and Expression Analysis (LTEA) Assay for Fas cell surface death receptor (FAS) using HepaRG (AID 2283447); details: mRNA level, 48 h; actives raise or lower the signal
How it was run: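 Differentiated HepaRG cells in serum-free induction medium were exposed 48 h to 8 half-log concentrations up to 100 uM in 0.5% DMSO, in duplicate. FAS mRNA was measured by qRT-PCR normalised to ACTB, GAPDH and POLR2A; bidirectional fit versus DMSO.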

[5] = read-out: Fatty acid synthase (Homo sapiens) (UniProt P49327); assay: LTEA_HepaRG_FASN: Life Technologies and Expression Analysis (LTEA) Assay for Fatty Acid Synthase (FASN) using HepaRG (AID 2283448); details: mRNA level, 48 h; actives raise or lower the signal;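 for AC50: differentiated human HepaRG liver cells in serum-free induction medium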
How it was run: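 Transcript-level assay: HepaRG liver cells are treated for 48 h across an eight-point range topping at 100 uM, and FASN mRNA, normalized to three housekeeping genes, is compared with DMSO controls in both directions.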

[6] = read-out: Cyclin D2 (CCND2), CCND2 (gene 894); assay: LTEA_HepaRG_CCND2: Life Technologies and Expression Analysis (LTEA) Assay for Cyclin D2 (CCND2) using HepaRG (AID 2283449); details: mRNA level, 48 h; actives raise or lower the signal;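 note: CCND2 transcript measured by TaqMan qRT-PCR and normalised to three housekeeping genes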
How it was run: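 Chemicals in 0.5% DMSO, eight half-log concentrations from 100 uM top, were applied in duplicate for 48 h to human HepaRG cells in serum-free induction medium. CCND2 mRNA by TaqMan qRT-PCR, normalised to ACTB/GAPDH/POLR2A; bidirectional fit versus DMSO.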

[7] = read-out: Cyclin D1 (CCND1), CCND1 (gene 595); assay: LTEA_HepaRG_CCND1: Life Technologies and Expression Analysis (LTEA) Assay for Cyclin D1 (CCND1) using HepaRG (AID 2283451); details: mRNA level, 48 h; actives raise or lower the signal
How it was run: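 Human liver HepaRG line; 48 h dosing, 8 conc. ≤100 uM, 0.5% DMSO; TaqMan qRT-PCR mRNA, 3 housekeeping genes; bidirectional curve fit vs DMSO.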

[8] = read-out: catalase (CAT), CAT (gene 847); assay: LTEA_HepaRG_CAT: Life Technologies and Expression Analysis (LTEA) Assay for catalase (CAT) using HepaRG (AID 2283452); details: mRNA level, 48 h; actives raise or lower the signal;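 for AC50: TaqMan qRT-PCR signal normalized to ACTB GAPDH and POLR2A housekeeping genes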
How it was run: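 HepaRG cells in serum-free induction medium, 0.5% DMSO vehicle, exposed 48 h in duplicate over 8 half-log concentrations from 100 uM. CAT mRNA measured by qRT-PCR, normalized to ACTB, GAPDH, POLR2A; bidirectional fit versus DMSO.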

[9] = target: Retinoic acid receptor RXR-alpha (Homo sapiens) (UniProt P19793); assay: OT_NURR1_NURR1RXRa_0480: Odyssey Thera (OT) 8-hour HEK293T Protein Complementation Assay for Nurr1/retinoid X receptor (RXR) (AID 2283385; active = hit-call score of the fitted dose curve at least 0.9, where 1 is the maximum)
How it was run: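 Compounds are applied to HEK293T cells carrying Nurr1 and RXRα linked to reporter fragments. After 8 h, fluorescence intensity reports heterodimer formation, with DMSO as baseline.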

[10] = CEETOX_H295R_11DCORT: CeeTox H295R High-throughput Steroidogenesis Assay for 11-Deoxycortisol (11DCORT) (AID 2283432); details: actives raise or lower the signal
How it was run: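 Steroidogenesis in human H295R cells: 48 h chemical exposure after forskolin priming, 11-deoxycortisol measured by LC-MS/MS.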

[11] = CEETOX_H295R_OHPREG: CeeTox H295R High-throughput Steroidogenesis Assay for OH-Pregnenolone (OHPREG) (AID 2283434); details: actives raise or lower the signal
How it was run: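 H295R cells pre-stimulated 48 h with 10 uM forskolin, then exposed 48 h to chemical in 0.1% DMSO. 17alpha-hydroxypregnenolone in medium quantified by MTBE extraction and HPLC-MS/MS; bidirectional fit versus DMSO, viability checked by MTT.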

[12] = CEETOX_H295R_OHPROG: CeeTox H295R High-throughput Steroidogenesis Assay for OH-Progesterone (OHPROG) (AID 2283435); details: actives raise or lower the signal;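 for AC50: human adrenal H295R cells primed 48 h with 10 µM forskolin; 17alpha-hydroxyprogesterone secreted into medium measured by HPLC-MS/MS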
How it was run: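 Secreted 17alpha-hydroxyprogesterone is read by tandem MS from media of forskolin-primed H295R cells dosed with chemical for 48 h. Activity is fitted in both directions against DMSO baseline; cytotoxic concentrations are re-tested diluted.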

[13] = CEETOX_H295R_CORTISOL: CeeTox H295R High-throughput Steroidogenesis Assay for Cortisol (AID 2283438); details: actives raise or lower the signal;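 note: cortisol secreted into medium quantified by LC-MS/MS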
How it was run: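 Human adrenocortical H295R cells (passage ≤10) received test chemicals for 48 h after forskolin priming. Secreted cortisol was measured by LC-MS/MS.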

[14] = CEETOX_H295R_DOC: CeeTox H295R High-throughput Steroidogenesis Assay for DOC (AID 2283439); details: actives raise or lower the signal
How it was run: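 Secreted DOC was quantified from H295R media by HPLC-MS/MS after 48 h chemical exposure following 48 h forskolin (10 uM) prestimulation. Values were fitted in both directions relative to DMSO, the negative control and baseline.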

[15] = CEETOX_H295R_ESTRADIOL: CeeTox H295R High-throughput Steroidogenesis Assay for Estradiol (AID 2283440); details: actives raise or lower the signal;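 note: estradiol secreted into medium quantified by LC-MS/MS after dansyl derivatisation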
How it was run: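 Following OECD 456 with minor changes, H295R cells received 10 uM forskolin for 48 h and then test chemical for 48 h. Hormone output was read by HPLC-MS/MS, with cytotoxic concentrations diluted until MTT viability reached ≥70%.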

[16] = CEETOX_H295R_ESTRONE: CeeTox H295R High-throughput Steroidogenesis Assay for Estrone (AID 2283441); details: actives raise or lower the signal;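 note: estrone secreted into medium measured by LC-MS/MS after dansyl derivatization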;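 for AC50: human adrenal H295R cells prestimulated with forskolin for two days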
How it was run: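 H295R cells; 48 h forskolin (10 uM) prestimulation; 48 h compound exposure, 0.1% DMSO final. Medium estrone: MTBE extraction, dansyl derivatization, HPLC-MS/MS. Bidirectional fit vs DMSO.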

[17] = CEETOX_H295R_PROG: CeeTox H295R High-throughput Steroidogenesis Assay for Progesterone (PROG) (AID 2283442); details: actives raise or lower the signal;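 for AC50: human H295R adrenal cells primed with 10 µM forskolin before dosing; progesterone secreted into medium by H295R cells measured by HPLC-MS/MS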
How it was run: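 Adrenal H295R line, forskolin-stimulated (10 uM, 48 h) before dosing. 48 h exposure, 0.1% DMSO vehicle. Secreted progesterone by reverse-phase HPLC with ESI+ MS/MS quantification; DMSO-normalised bidirectional curve fit.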

[18] = target: Peroxisome proliferator-activated receptor gamma (Homo sapiens) (UniProt P37231); assay: OT_PPARg_PPARgSRC1_1440: Odyssey Thera (OT) 24-hour Protein-Complementation Assay for Peroxisome Proliferator-activated Receptor Gamma/ SRC-1 Co-activator (AID 2283388; active = hit-call score of the fitted dose curve at least 0.9, where 1 is the maximum;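 note: nuclear to cytoplasmic ratio of reconstituted Venus YFP fluorescence in fixed imaged cells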)
How it was run: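 Transient HEK293T, YFP fragments 1-158/159-239 (mutant IFP1/IFP2) fused to PPARg/SRC-1; 24 h dosing; fix 4% formaldehyde, Draq5; Opera imaging 488/635 nm; N/C ratio, gain vs DMSO.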

[19] = read-out: Cyclin Dependent Kinase Inhibitor 1A (CDKN1A), CDKN1A (gene 1026); assay: LTEA_HepaRG_CDKN1A: Life Technologies and Expression Analysis (LTEA) Assay for Cyclin Dependent Kinase Inhibitor 1A (CDKN1A) using HepaRG (AID 2283450); details: mRNA level, 48 h; actives raise or lower the signal
How it was run: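 Cryopreserved HepaRG cells were plated and cultured 48 h, then switched to serum-free induction medium. Chemicals (eight half-log concentrations, top 100 uM, 0.5% DMSO) were applied for 48 h. Lysates underwent qRT-PCR for CDKN1A with housekeeping normalization.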

Measured: AC50

Chain of Fatty acid synthase (Homo sapiens) (P49327 whole entry, looked up): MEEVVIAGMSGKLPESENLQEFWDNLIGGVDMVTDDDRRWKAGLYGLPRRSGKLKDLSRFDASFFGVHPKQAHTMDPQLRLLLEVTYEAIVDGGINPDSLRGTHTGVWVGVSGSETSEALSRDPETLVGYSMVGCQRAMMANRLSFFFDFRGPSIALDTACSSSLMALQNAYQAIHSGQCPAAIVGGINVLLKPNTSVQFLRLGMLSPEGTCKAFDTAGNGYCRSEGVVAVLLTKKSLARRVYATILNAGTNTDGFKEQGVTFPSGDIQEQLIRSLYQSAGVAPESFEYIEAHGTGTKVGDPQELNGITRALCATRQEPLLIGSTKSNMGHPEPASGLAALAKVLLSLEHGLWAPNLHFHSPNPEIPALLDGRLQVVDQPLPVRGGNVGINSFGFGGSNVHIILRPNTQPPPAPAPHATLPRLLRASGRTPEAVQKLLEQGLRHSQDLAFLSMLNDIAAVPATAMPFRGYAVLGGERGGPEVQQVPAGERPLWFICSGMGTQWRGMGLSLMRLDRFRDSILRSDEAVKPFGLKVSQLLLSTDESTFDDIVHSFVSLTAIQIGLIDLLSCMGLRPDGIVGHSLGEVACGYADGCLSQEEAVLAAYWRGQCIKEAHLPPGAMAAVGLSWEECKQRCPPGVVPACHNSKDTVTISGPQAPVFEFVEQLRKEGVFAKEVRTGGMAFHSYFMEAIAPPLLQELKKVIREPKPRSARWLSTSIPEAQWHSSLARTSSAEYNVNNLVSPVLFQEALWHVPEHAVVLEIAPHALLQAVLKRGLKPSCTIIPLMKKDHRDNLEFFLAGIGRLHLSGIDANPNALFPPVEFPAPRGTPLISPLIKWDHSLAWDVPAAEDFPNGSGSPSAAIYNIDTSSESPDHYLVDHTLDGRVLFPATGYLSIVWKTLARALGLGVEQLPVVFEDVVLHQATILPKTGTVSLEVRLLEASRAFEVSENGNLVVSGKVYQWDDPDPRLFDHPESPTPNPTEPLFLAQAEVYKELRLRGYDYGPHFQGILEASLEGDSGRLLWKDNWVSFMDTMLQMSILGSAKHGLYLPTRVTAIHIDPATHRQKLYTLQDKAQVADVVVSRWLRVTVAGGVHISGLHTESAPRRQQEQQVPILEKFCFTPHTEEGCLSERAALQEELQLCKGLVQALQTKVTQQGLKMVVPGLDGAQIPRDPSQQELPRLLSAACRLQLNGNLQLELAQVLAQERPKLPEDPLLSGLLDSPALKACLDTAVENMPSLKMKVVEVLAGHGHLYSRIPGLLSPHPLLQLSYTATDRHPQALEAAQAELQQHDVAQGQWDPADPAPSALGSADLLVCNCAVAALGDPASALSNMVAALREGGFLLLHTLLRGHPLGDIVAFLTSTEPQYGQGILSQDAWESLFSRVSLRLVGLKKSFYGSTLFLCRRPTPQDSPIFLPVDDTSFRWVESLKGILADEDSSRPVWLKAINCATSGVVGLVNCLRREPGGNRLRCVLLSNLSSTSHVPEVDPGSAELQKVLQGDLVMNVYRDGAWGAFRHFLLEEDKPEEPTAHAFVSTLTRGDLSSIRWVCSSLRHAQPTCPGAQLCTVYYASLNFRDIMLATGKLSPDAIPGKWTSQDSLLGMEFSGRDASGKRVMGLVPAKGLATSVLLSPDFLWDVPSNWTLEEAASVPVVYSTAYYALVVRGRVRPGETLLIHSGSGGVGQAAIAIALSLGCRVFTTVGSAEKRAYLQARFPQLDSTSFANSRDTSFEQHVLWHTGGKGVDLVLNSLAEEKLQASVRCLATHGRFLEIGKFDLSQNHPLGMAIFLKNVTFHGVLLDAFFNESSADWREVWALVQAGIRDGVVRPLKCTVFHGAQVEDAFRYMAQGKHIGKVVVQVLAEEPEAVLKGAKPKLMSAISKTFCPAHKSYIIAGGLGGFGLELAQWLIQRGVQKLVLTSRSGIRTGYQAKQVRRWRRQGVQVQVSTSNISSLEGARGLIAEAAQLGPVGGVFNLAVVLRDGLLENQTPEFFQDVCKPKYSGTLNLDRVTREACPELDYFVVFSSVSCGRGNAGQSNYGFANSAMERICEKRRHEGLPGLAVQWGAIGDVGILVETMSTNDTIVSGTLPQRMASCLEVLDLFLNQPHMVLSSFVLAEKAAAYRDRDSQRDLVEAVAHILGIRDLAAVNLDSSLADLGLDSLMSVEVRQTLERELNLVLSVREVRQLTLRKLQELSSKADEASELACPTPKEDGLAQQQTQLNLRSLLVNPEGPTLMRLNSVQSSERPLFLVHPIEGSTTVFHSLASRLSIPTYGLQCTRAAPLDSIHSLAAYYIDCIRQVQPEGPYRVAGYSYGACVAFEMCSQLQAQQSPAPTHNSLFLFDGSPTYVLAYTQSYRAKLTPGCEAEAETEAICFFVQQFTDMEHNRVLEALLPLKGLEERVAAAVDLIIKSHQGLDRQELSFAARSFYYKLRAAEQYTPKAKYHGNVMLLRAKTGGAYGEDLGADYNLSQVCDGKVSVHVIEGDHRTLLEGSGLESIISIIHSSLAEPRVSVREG

Cc1nc(-c2ccccn2)ncc1C(=O)Nn1cc(C)c2cc(F)ccc21
active: [6] 1.49 µM | [8] 50 µM
inactive: [1] | [2] | [3] | [4] | [5] | [7]

CCCOc1ccc(S(=O)(=O)N2CCN(CC)CC2)cc1-c1nc2c(CC)n(Cc3ccccn3)nc2c(=O)[nH]1
active: [5] 50 µM
not listed: [2] | [18] | [19]
inactive: all other assays above

O=C(O)c1ccc2c(c1)nc(C(=O)NC1CCN(C3CC3)CC1)n2Cc1cc(-c2ccc(Cl)s2)on1
inactive: [1] | [9] | [2] | [3] | [18] | [4] | [5] | [6] | [7] | [8]

CC(C)CC(C)O (centres undefined)
inactive: [9] | [2] | [3] | [18] | [4] | [5] | [6] | [19] | [7] | [8]

CCCC(CCC)C(=O)O
active: [9] 90.4 µM
inactive: [9] | [2] | [3] | [4] | [5] | [6] | [19] | [7] | [8]

CC(=O)c1ccccc1
inactive: [9] | [2] | [3] | [18] | [4] | [5] | [6] | [19] | [7] | [8]

NNC(=O)c1ccncc1
inactive: [9] | [2] | [3] | [18] | [4] | [5] | [6] | [19] | [7] | [8]

Cc1cccc(O)c1C
inactive: [1] | [3] | [18]

NC(=O)NN=Cc1ccc([N+](=O)[O-])o1
active: [5] 50 µM | [6] 0.0722 µM
inactive: [9] | [2] | [3] | [18] | [4] | [19] | [7] | [8]

CCn1nc(C)c2c1C(=O)NCC(c1ccc(O)cc1)=N2
inactive: [9] | [2] | [3] | [18] | [10] | [11] | [13] | [4] | [6] | [7] | [8]
active: [2] 21.4 µM | [12] 2.63 µM | [14] 50 µM | [15] 0.18 µM | [16] 0.185 µM | [17] 1.91 µM | [5] 17.1 µM

Cc1nccn1-c1ccc(Sc2cccc(C3(C(N)=O)CCOCC3)c2)cc1
active: [1] 9.64 µM | [2] 50 µM | [5] 9.48 µM | [8] 8.97 µM
inactive: [9] | [2] | [3] | [4] | [6] | [7]

CCCCCOC(C)=O
inactive: [9] | [2] | [3] | [18] | [4] | [5] | [6] | [19] | [7] | [8]

O=C(O)[C@H](O)[C@@H](O)C(=O)O
not listed: [10] | [11] | [12] | [13] | [14] | [15] | [16] | [17]
inactive: all other assays above

O=C(O)c1cccc(C(=O)O)c1
inactive: [1] | [3] | [18] | [4] | [5] | [6] | [19] | [7] | [8]

OCc1ccccc1
inactive: [9] | [2] | [3] | [18] | [4] | [5] | [6] | [19] | [7] | [8]

O=S(=O)(O)c1ccc(N=Nc2c(O)ccc3cc(S(=O)(=O)O)ccc23)cc1
inactive: [1] | [9] | [2] | [4] | [5] | [6] | [19] | [7] | [8]

O=S1(=O)CCCO1
inactive: [9] | [2] | [3] | [18] | [4] | [5] | [6] | [19] | [7] | [8]

OC[C@H]1O[C@@](CO)(O[C@H]2O[C@H](CO)[C@@H](O)[C@H](O)[C@H]2O)[C@@H](O)[C@@H]1O
inactive: [1] | [9] | [2] | [3] | [4] | [5] | [6] | [19] | [7] | [8]
